The list is not random: actives were taken first. Their share in the collection is about 4%.
D1 ag = Allosteric Agonists of the Human D1 Dopamine Receptor: qHTS | D(1A) dopamine receptor (Homo sapiens), P21728 | HEK293 T-REx D1 cells, calcium flux, agonist mode | activation, % at 2 µM | hit rate 1% among 360,000; further: 0% is about no effect
Target sequence (P21728 whole entry, looked up): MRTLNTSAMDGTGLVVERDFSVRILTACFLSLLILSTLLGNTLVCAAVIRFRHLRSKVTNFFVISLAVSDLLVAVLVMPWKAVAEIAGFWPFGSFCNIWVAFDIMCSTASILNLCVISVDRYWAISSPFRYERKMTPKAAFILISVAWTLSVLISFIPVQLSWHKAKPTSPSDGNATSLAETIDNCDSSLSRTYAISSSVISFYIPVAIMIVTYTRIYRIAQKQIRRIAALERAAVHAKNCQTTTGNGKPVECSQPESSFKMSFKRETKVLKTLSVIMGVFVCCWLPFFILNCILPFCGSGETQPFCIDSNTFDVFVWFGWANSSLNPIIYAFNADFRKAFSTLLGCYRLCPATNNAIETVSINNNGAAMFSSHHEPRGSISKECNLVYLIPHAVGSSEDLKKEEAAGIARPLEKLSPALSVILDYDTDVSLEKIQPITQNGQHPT
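Agonism was scored from calcium flux recorded over 180 s (1 read/s) after pintool compound addition, following a 10-cycle baseline. Cells were inducible force-coupled HEK293 TREx D1, plated overnight at 30 C and loaded with no-wash calcium dye.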
TRHR agonist = qHTS for Small Molecule Agonists and Allosteric Enhancers of Human TRH Receptor: Primary Screen for Agonists; TRHR cells, calcium flux fluo-8, FDSS agonist mode; activation, % at 2 µM; hit rate 0.18% among 360,000; AID 493084, 2011; further: 0% is about no effect
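Agonist-mode FDSS calcium read (Ex 480/Em 530, 1 s cycles) in 1536-well TRHR cells with fluo-8 dye, after 10-cycle baseline and 23 nL compound addition; TRH at EC20 (10 nM final) added afterwards for the enhancer phase.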
D1 antagonist = Antagonist of Human D 1 Dopamine Receptor: qHTS; D(1A) dopamine receptor (Homo sapiens), P21728; HEK293 TREx D1 cells, calcium flux, dopamine EC80; hits give low values; activity change, negative = inhibition, % at 10 µM; hit rate 3.2% among 360,000; AID 504652, 2011; in the data active means activity change below about -30%; further: on the % scale 0 is the no-effect control and ±100 the full control effect
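After overnight tetracycline induction at 30 C, force-coupled D1 HEK293 cells took up a no-wash calcium dye at room temperature. Compounds were added and monitored 180 s, and the response to EC80 dopamine was then recorded.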
D1 potentiator = Potentiators of Human D1 Dopamine Receptor: qHTS | D(1A) dopamine receptor (Homo sapiens), P21728 | HEK293 TREx D1 cells, calcium flux, dopamine EC20 potentiation | potentiation, % at 10 µM | hit rate 0.036% among 360,000 | AID 504651, 2011; in the data active means potentiation above about 30%; further: 0% is about no effect
GRP78 ERSR act = qHTS for Inducers of the Endoplasmic Reticulum Stress Response (ERSR) in Human Glioma: qHTS; U87-MG GRP78 promoter luciferase reporter, 16 h; hit rate 0.02% among 420,000; Potency, µM, for inactives: at the highest dose activation, most hits filed as activators; active means well fitted activation curve with a large enough effect; further: potency means the concentration at half of the fitted maximal effect; series mostly up to about 76 µM; % of control where 0% means no effect; nearly all actives have a fitted effect of over 35% in size
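Stably transfected U87-MG human glioma cells carrying a GRP78-based luminescent sensor were seeded at 1000 cells/well, pin-dosed with compounds and incubated 16 h. Luciferase reagent was then added, and end-point luminescence was read after 10 min at room temperature.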
TRHR PAM = qHTS for Small Molecule Agonists and Allosteric Enhancers of Human TRH Receptor: Primary Screen for Enhancers; Thyrotropin-releasing hormone receptor (Homo sapiens), P34981; TRHR cells, fluo-8 calcium fluorescence, EC20 TRH enhancement; enhancement, % at 2 µM; hit rate 0.66% among 360,000; AID 493056, 2011; in the data active means enhancement above about 30%; further: 0% is about no effect
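Enhancer read-out: after compound pinning and an initial kinetic agonist-mode read, an EC20 of TRH (10 nM final) was injected and fluo-8 calcium signal (Ex 480/Em 530) followed at 1 s/cycle for 100 cycles in TRHR-expressing cells.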
Starred values were filed as active, the others as inactive; x = not tested or not shown; ! = not active in a repeat. Unless noted, no stated cut-off is given here; in the data, active means activation above about 30%; inactive means the rest.

SMILES	D1 ag	TRHR agonist	D1 antagonist	D1 potentiator	GRP78 ERSR act	TRHR PAM
C#CCCCO/N=C1/C[C@@H](O)[C@@H](O)[C@@H]2[C@H]3C(=O)N(c4ccc(F)cc4F)C(=O)[C@@H]3CC[C@@H]12	x	x	x	x	-6%	x
COc1ccc(-c2nc3cc(C)ccc3cc2CN(C(=O)c2cc(C)nn2C)C2CC2)cc1OC	x	x	x	x	-1%	x
Cc1ccc(NC(=O)C(NC2CCCc3ccccc32)c2ccccc2)c([N+](=O)[O-])c1 (stereo not given)	4	0	15	2	-5%	5
N#Cc1cc([N+](=O)[O-])ccc1NC(=O)COC(=O)CC1CCCC1	1	0	-25	-3	-2%	0
Cc1cc(NC(=O)C2CC(=O)N(c3ccccc3Cl)C2)no1 (stereo not given)	3	0	-2	-1	0%	10
CCOC(=O)c1cnc2c(ccc3ccccc32)c1Nc1ccccc1O	1	0	-47*	-4	-2%	1
CN(c1cccc(NS(=O)(=O)c2ccccc2)c1)S(C)(=O)=O	3	0	-37*	-5	-4%	-3
O=C(c1ccccc1)c1cc2c(cc1[N+](=O)[O-])OCCO2	-1	0	-5	-7	4%	6
Cc1ccc(Cl)cc1N1CCN(C(=O)c2ccc3c(c2)N(Cc2ccc(F)cc2)CCS3)CC1	1	-2	-4	-2	-3%	7
COc1ccc(C(=O)OCC(=O)NC2CC2)cc1	x	x	x	x	-4%	x
O=[N+]([O-])c1ccc(/C=N/Nc2ccc3ccccc3c2)o1	40*	6	11	-2	3%	-4
COc1ccc(NC(=O)c2cc(C(C)=O)n3ccccc23)cc1	4	-1	8	-3	2%	3
CC(=O)c1ccc(N2CCN(C(=S)Nc3cccc(Cl)c3)CC2)cc1	4	0	-37*	0	-2%	-6
Cc1ccc(C)c(S(=O)(=O)N2CCN(C(=O)CCCc3c[nH]c4ccccc34)CC2)c1	1	1	7	-3	-2%	-6
CCOC(=O)c1cnc2ccc(OCC)cc2c1NCc1ccccc1	11	0	-32*	-11	-1%	5
CCN(CC)CCNC(=O)c1ccc2c(c1)NC(=O)c1ccccc1S2	1	2	-30*	-4	-3%	-4
CCNC(=O)COC(=O)c1cc(C)n(-c2ccccc2)c1C	8	-1	-55*	0	2%	7
CC1N(C(=O)N(C)C)CCN1S(=O)(=O)c1ccccc1 (stereo not given)	2	-1	4	-2	-2%	36*
O=C(NCCc1c[nH]c2ccccc12)c1cncc(Br)c1	10	7	-35*	-8	-4%	13
Cc1ccc(OCc2cc(C(=O)N(CCO)Cc3cccs3)no2)cc1C	17	0	-45*	-8	2%	11
O=C(NCc1ccc2c(c1)OCO2)c1ccc(CS(=O)(=O)c2ccc(Br)cc2)o1	36*	-1	-25	x	-3%	6
OC(CN1CCCCC1)Cn1c2ccc(Cl)cc2c2cc(Cl)ccc21 (stereo not given)	35*	5	13	-4	-13%	7
CC(Oc1ccccc1Cl)C(=O)Nc1ccc(S(=O)(=O)N2CCCC2)cc1 (stereo not given)	25	-1	13	4	0%	34*
COc1ccc(NC(=O)Nc2cccc(C)n2)c(OC)c1	1	-1	-16	-4	-2%	33*!
O=C(C[N+]12CCCc3cccc(c31)CCC2)c1ccc2ccccc2c1	x	x	x	x	-2%	x
SMILES	D1 ag	TRHR agonist	D1 antagonist	D1 potentiator	GRP78 ERSR act	TRHR PAM
O=C(NC(=S)Nc1ccccc1N1CCN(C(=O)c2ccccc2)CC1)c1ccccc1F	1	1	20	-8	-3%	-6
CC(=O)Nc1ccc(C(=O)N2CCCC(n3cc(C(=O)NCC(C)C)nn3)C2)cc1 (stereo not given)	x	x	x	x	0%	x
COC(=O)NNC(=O)c1ccc(Cl)cc1Cl	2	0	-14	-2	-3%	12
O=C(Nc1ccncc1)c1ccc(-c2ccccc2)cc1	18	0	-39*	-13	3%	5
COc1cccc(COC(=O)C2CCN(C(=O)c3ccc(F)cc3)CC2)c1OC	19	0	-45*	-11	-3%	-6
CNc1nc(N)nc(-c2cc(Cl)ccc2OC)n1	-1	0	-30*	0	-2%	0
O=S(=O)(c1ccc2c(c1)OCCO2)N1CCN(S(=O)(=O)c2cc(F)c(Br)cc2F)CC1	1	-2	1	3	x	-4
COCCNc1nc2c(S(=O)(=O)c3ccc(C)c(C)c3)nnn2c2ccc(Cl)cc12	1	0	-64*	-8	-5%	-15
CCOC(=O)c1cnc2c(Cl)c(Cl)ccc2c1N1CCN(C)CC1	3	1	-7	2	-10%	-3
COC(=O)c1sccc1S(=O)(=O)N1CCC(n2c(CC3CCCC3)nc3cccnc32)CC1	x	x	x	x	-4%	x
COc1ccccc1NC(=O)COC(=O)CCn1c(C)csc1=O	0	0	-33*	-8	-5%	0
CC(C)C(NS(C)(=O)=O)c1nnc2n1CCN(Cc1ccc(Cl)cc1)CC2 (stereo not given)	x	x	x	x	-4%	x
O=C(O)C1CC(c2ccccc2)=NO1 (stereo not given)	2	-1	5	-3	1%	33*
O=C(Nc1ccc(Br)cc1)Nc1ccccc1Cl	11	1	-41*	-3	2%	-6
COc1cc(CNCc2cccc3ccccc23)cc(OC)c1	17	0	0	-8	-4%	-1
NC(=O)NC(=O)COC(=O)c1cccc(S(=O)(=O)N2CCCCCC2)c1	1	0	-44*	-6	-2%	3
O=C(/C=C/c1cccc(Br)c1)NC1CCN(Cc2ccccc2)CC1	9	1	-4	-6	-10%	8
O=C(Cn1c(=O)sc2ccccc21)N1CCOCC1	1	2	-8	0	0%	-7
COc1ccccc1NS(=O)(=O)c1ccc(C(=O)N2CCCC(C(F)(F)F)C2)cc1 (stereo not given)	17	-1	4	0	-4%	-9
Cc1ccc(NC(=O)CSc2nccn2Cc2ccco2)cc1Cl	4	-1	3	-5	3%	35*
